Reference: article PMC4336329 (PLoS ONE, 2015)
Hit rate of the full screen: of about 310,000 compounds, about 14,000 (4.5%) showed an effect of 50% or more. The effect is printed as a negative number. The entries come from a sample that favours strong results as a whole.

The compounds below were run against human ether-à-go-go-related gene (hERG) potassium channel (human, UniProt Q12809) (assay: primary screen, population patch clamp on CHO cells stably expressing hERG; higher = less effect of the substance).
Chain of human ether-à-go-go-related gene (hERG) potassium channel (Q12809 whole entry, looked up): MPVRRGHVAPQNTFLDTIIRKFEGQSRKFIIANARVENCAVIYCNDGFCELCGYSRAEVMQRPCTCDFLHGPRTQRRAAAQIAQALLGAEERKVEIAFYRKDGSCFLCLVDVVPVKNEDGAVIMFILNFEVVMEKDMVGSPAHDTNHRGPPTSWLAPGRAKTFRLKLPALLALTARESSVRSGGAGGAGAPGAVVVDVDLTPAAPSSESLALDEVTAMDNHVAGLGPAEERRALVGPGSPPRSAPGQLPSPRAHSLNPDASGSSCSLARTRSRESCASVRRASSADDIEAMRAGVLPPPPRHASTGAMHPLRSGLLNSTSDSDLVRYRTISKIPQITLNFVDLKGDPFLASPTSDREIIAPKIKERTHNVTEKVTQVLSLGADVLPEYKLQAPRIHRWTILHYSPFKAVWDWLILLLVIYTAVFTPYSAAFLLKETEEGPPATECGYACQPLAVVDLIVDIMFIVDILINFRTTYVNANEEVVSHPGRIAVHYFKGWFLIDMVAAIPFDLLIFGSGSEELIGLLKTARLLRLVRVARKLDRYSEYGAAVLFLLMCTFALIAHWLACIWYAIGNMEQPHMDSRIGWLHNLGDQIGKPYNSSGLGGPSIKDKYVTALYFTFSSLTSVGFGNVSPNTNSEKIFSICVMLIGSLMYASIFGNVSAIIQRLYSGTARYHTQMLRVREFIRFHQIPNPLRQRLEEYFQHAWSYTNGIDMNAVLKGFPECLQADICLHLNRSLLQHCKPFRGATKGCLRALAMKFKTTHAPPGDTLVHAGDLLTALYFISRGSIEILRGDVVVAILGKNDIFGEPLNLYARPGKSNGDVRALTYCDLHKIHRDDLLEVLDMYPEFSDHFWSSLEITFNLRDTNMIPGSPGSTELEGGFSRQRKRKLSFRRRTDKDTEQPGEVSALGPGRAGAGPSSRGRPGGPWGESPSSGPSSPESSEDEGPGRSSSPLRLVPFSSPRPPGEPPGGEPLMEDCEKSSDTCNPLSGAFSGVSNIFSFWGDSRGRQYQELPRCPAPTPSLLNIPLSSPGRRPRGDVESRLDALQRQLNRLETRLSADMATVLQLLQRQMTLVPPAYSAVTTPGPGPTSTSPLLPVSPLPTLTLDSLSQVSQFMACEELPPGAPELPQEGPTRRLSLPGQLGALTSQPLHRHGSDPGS
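Also: peak tail current of the secondary pulse compared with the same well before compound.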

In order of falling “hERG current change (%, negative = inhibition) at 10uM” value:
1. Cc1ccc(CN2CCNC(=O)C2CC(=O)NCC(F)(F)F)o1 (stereo not shown)  14.1%
2. CCOc1cccc(/C=C(/C#N)c2nc3ccccc3[nH]2)c1OCC(=O)O  14.1%
3. CC(=O)c1cc(C(=O)Nc2ccc3ccccc3c2)c(C)o1  13.8%
4. COc1ccc(Cl)c2sc(N(Cc3cccnc3)C(C)=O)nc12  13.2%
5. Cc1cc(C)cc(N(CC(=O)Nc2ccccc2-c2ccccc2)S(=O)(=O)c2ccccc2)c1  13.1%
6. Cc1cc(C)cc(NC(=O)C2CCN(S(=O)(=O)c3ccc4c(c3)NC(=O)C(C)S4)CC2)c1 (stereo not shown)  8.79%
7. O=C(OC(c1ccccc1)c1nccc2ccccc12)c1cccc([N+](=O)[O-])c1 (stereo not shown)  8.01%
8. Cc1cc(C(=O)Nc2ccccc2)oc1C  7.57%
9. CN(C)/C=N/c1cnc(C(=O)c2ccc(Cl)cc2)n1C  5.58%
10. C=CCN(C(=O)CNC(=O)c1ccco1)C(C(=O)NC1CCCCC1)c1ccccc1 (stereo not shown)  1.1%
11. CN(C)C(=O)Cn1cnc2c(cnn2-c2ccc(F)cc2)c1=O  -2.06%
12. COc1ccc(S(=O)(=O)N2CCCOC2CNC(=O)C(=O)NCCCn2ccnc2)cc1 (stereo not shown)  -3.17%
13. COc1cc(C(=O)Nc2nc3ccc4nc(C)sc4c3s2)cc(OC)c1OC  -5.34%
14. COC(=O)C(C(=O)OC)C(C[N+](=O)[O-])c1ccc(OC)cc1 (stereo not shown)  -6.91%
15. COc1ccc(/C=N/NC(=O)CN(c2ccc(OC)cc2)S(=O)(=O)c2ccccc2)cc1  -7.15%
16. Br.CCCN(CCC)C1CCc2cccc(O)c2C1 (stereo not shown)  -10.6%
17. COc1ccc(N(CC(=O)N/N=C/c2cccnc2)S(=O)(=O)c2ccc(C)cc2)cc1OC  -14.2%
18. CCC(C)NC(=O)CSc1ccc(S(=O)(=O)N2CCN(Cc3ccccc3)CC2)cn1 (stereo not shown)  -16.6%
19. Br.CCCN(CCC)[C@@H]1CCc2cccc(O)c2C1  -34.4%
20. COc1ccc(N(CC(=O)N/N=C/c2cccnc2)S(=O)(=O)c2ccccc2)c(OC)c1  -40.6%
21. C=C1CCN(c2ccc(C(=O)NCCC)cc2[N+](=O)[O-])CC1  -48.3%
22. Cc1ccc(N(CC(=O)N/N=C/c2cccnc2)S(=O)(=O)c2ccccc2)cc1  -52%
23. Cc1cc(C(=O)Nc2ccc3ccccc3c2)oc1C  -68.1%
24. Br.CCCN(CCC)C1CCc2ccc(O)cc2C1 (stereo not shown)  -70%
25. Cc1cc(C)cc(N(CC(=O)N/N=C/c2ccncc2)S(=O)(=O)c2ccccc2)c1  -76.9%
